Consider 40 molecules from PubChem BioAssay AID720517 (National Center for Advancing Translational Sciences (NCATS), 2013).

Records with an inconclusive call do not appear. Active and inactive are the calls of the source. The call rests on the fitted dose curve; in most records, active means well fitted activation curve with a large enough effect; inconclusive means small, poorly fitted or top-dose-only effect; inactive means flat fitted curve, though single readings scatter.

The test is described as follows: qHTS for Inhibitors of Cell Surface uPA Generation: FP59 Counterscreen for Cherry-picked Compounds. Further: 0% is about no effect. The conditions noted are these: FP59 anthrax toxin cytotoxicity counterscreen, cells; series mostly up to 115 µM; activity (protection from FP59): at the top concentration. Background: qHTS replaces the single test concentration by a dilution series.
Regarding `COc1cccc(NC(=O)N2C3CCCC2CC(NC(C)=O)C3)c1` (stereo not given), the “activity (protection from FP59)” value is -0.276% (inactive). Turning to `CCOC(=O)N1CCN(C(=O)c2ccc3c(c2)sc2nc(-c4ccc(OC)cc4)cn23)CC1`, the “activity (protection from FP59)” value is -1.38% (inactive).

`CCOc1ccccc1N(CC(=O)Nc1ccc(OC)cc1)S(=O)(=O)c1ccccc1`: the “activity (protection from FP59)” value is 7.21% (inactive). As to `O=C(CNC(=O)N1CC(=O)Nc2ccccc21)Nc1cc(Cl)ccc1Cl`, the “activity (protection from FP59)” value is -1.54% (inactive).

Turning to `COC(=O)Cc1c(C)c2ccc(OCC(=O)N3CCCC(C)C3)c(C)c2oc1=O` (stereo not given), the “activity (protection from FP59)” value is -1.33% (inactive).

Turning to `Cc1nn(-c2ccc(F)cc2)c(C)c1NS(=O)(=O)c1ccc(Cl)cc1`, the “activity (protection from FP59)” value was -0.621% (inactive). As for `O=C(Nn1cnnc1)c1ccc(Cl)cc1`, the “activity (protection from FP59)” value was -1.44% (inactive).

On to `COc1ccc(C(C)=O)cc1CSC(=N)N`, for which the “activity (protection from FP59)” value is 0.0633% (inactive). Take `Cc1cc(C)nc(N2N=C(C(F)(F)F)CC2=O)n1`: the “activity (protection from FP59)” value was -1.28% (inactive). Under `CCOCCCn1c(SCC(=O)Nc2oc(C)c3c(C)n[nH]c(=O)c23)nc2ccccc2c1=O` stands -1.53% (inactive); under `C=CCN1C=C2C(=O)C(C)(OC(=O)c3cnc4ccccc4n3)C(=O)C=C2C=C1/C=C/COC` (stereo not given), -1.35% (inactive); under `CC(=O)Nc1ccc(NC(=O)CCCCCN2C(=O)c3ccccc3C2=O)cc1`, -1.56% (inactive). In the case of `CCC(C(=O)NCc1ccc(C)cc1)c1ccccc1` (stereo not given) it was -1.46% (inactive).

For the molecule `COc1ccccc1-c1ccc(SCC(=O)NCCc2ccccc2)nn1`, the “activity (protection from FP59)” value is -1.22% (inactive). In the case of `Cc1ccc(N2C(=O)c3ccccc3C2(O)c2ccccc2)cc1` (stereo not given) it was -1.32% (inactive). Under `CCNC(=S)NNC(=O)c1ccncc1` stands -1.47% (inactive); under `COc1ccc(C)cc1NC(=O)NNC(=O)C1CCC(C(C)(C)C)CC1` (stereo not given), 3.33% (inactive); under `COC(=O)CNC(=O)COC(=O)/C=C/c1ccccc1[N+](=O)[O-]`, -1.46% (inactive). In the case of `O=C(COc1ccccc1F)NCC(c1ccc(F)cc1)N1CCOCC1` (stereo not given) it was -1.3% (inactive); in that of `CCOC(=O)C1CCN(C(=O)COC(=O)c2c(C)c(CC)nc3ccccc23)CC1`, -1.5% (inactive); in that of `O=C1OCC/C1=C\c1ccc(O)cc1`, -1.59% (inactive). For `O=C(CCc1ccccc1)NNC(=O)c1cccc(F)c1`, the “activity (protection from FP59)” value was -1.48% (inactive). Under `COc1cc(C(=O)Nc2nnc(C)s2)cc(OC)c1OC` stands -1.5% (inactive). Under `COCCn1c(SCC(=O)Nc2ccc(F)cc2)nc2ccccc2c1=O` stands -1.36% (inactive). In the case of `O=C(NCCS(=O)(=O)N1CCC2(CC1)OCCO2)c1ccc(F)cc1` it was -1.3% (inactive); in that of `COc1ccc(CCNC(=O)Cn2c(=O)n(-c3cc(F)ccc3F)c(=O)c3sccc32)cc1OC`, -1.16% (inactive). As for `O=C(C1CCCCN1S(=O)(=O)c1ccc(F)cc1)N1CCN(c2ccccc2F)CC1` (stereo not given), the “activity (protection from FP59)” value was -0.0276% (inactive).

With `CCCOC(=O)CSC1=C(C#N)C(c2ccccc2Cl)CC(=O)N1` (stereo not given), the “activity (protection from FP59)” value is -1.15% (inactive). Under `Cc1cc(C)cc(NC(=O)Cc2ccc(NC3=NC4CS(=O)(=O)CC4S3)cc2)c1` (stereo not given) stands -1.22% (inactive).

Turning to `Cc1ccc(NC(=O)CCCn2c(=S)[nH]c3ccsc3c2=O)cc1C`, the “activity (protection from FP59)” value is 1.08% (inactive). Under `CN1CCN(c2ccc(S(=O)(=O)N3CCOCC3)cc2NC(=O)CSCc2ccccc2)CC1` stands 1.22% (inactive); under `Cc1cc(=O)[nH]c2c(C)cc(S(=O)(=O)Nc3ccc(O)cc3)cc12`, 1.18% (inactive). Under `CCOC(=O)C1=C(CN2CCN(C(=O)c3ccco3)CC2)NC(=O)NC1c1ccccc1` (stereo not given) stands -0.369% (inactive); under `Cc1cccc(NC(=O)C2CCCN(S(=O)(=O)c3ccc4[nH]c(=O)ccc4c3)C2)c1` (stereo not given), -1.46% (inactive).

`CS/C(=C\[N+](=O)[O-])Nc1ccccc1`: the “activity (protection from FP59)” value was -1.4% (inactive). With `Cc1c(C(=O)N2CCN(S(=O)(=O)c3cccs3)CC2)oc2ccc(F)cc12`, the “activity (protection from FP59)” value is -1.4% (inactive).

Consider `CC(=O)c1ccc2c(c1)c1ccccc1n2CC(C)C`, for which the “activity (protection from FP59)” value is -1.24% (inactive). In the case of `O=C(Nc1ccc(N2CCOCC2)cc1)c1ccc(Cl)c(S(=O)(=O)N2CCCC2)c1` it was -1.51% (inactive); in that of `COCCNC(=O)COCc1cc(-c2ccc3c(c2)OCO3)on1`, -1.49% (inactive). In the case of `Fc1cccc(Cl)c1CSc1ccc(-c2cccnc2)nn1` it was -1.46% (inactive).
